Assay [1] concerns the target Thyroid hormone receptor beta (Homo sapiens) (UniProt P10828). The experiment in a line: qHTS assay for small molecule agonists of thyroid hormone receptor beta signaling (AID 588545; calls by dose curve;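 note: 0% = DMSO only and 100% = 10 nM T3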). Summed up:
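Beta-lactamase reporter activity under TR response element control is measured in HEK 293 cells after 18 hrs compound exposure. Signal is ratiometric CCF4 fluorescence, 460/530 nm.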
Background: qHTS replaces the single test concentration by a dilution series.

The nature of assay [2]: qHTS assay for small molecule antagonists of retinoid X receptor alpha signaling (AID 588546; active = well fitted inhibition curve with a large enough effect in the signal ratio, with a control signal flat, not every such curve was filed as active; the % refers to the signal ratio;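 note: cells stimulated with 9-cis-retinoic acid as agonist; % is set by controls: 0 for no effect and ±100 for the full control effect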). The settings on record: HEK293T RXRa-UAS-bla, beta-lactamase ratio, antagonist mode; measured here: W530 green channel, cytotoxicity proxy. The procedure, abridged:
(§1)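 Beta-lactamase reporter inhibition, read as CCF4 fluorescence ratio (ex 405, em 460/530 nm) after 2 h at RT. HEK293T UAS-bla cells, 2500/well, were stimulated with 9-cis-RA at 500 or 100 nM final alongside test compound for 18 h at 37 C.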

The target in assay [3] is Retinoic acid receptor RXR-alpha (Homo sapiens) (UniProt P19793). Described as above. Conditions: HEK293T RXRa-UAS-bla, beta-lactamase ratio, antagonist mode. Summed up:
as §1

Assay [4] concerns the target Luciferin 4-monooxygenase (Photinus pyralis) (UniProt P08659). The experiment in a line: Biochemical firefly luciferase enzyme assay for NPC (AID 624030).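 Note: purified P. pyralis luciferase at 10 nM with luciferin and ATP substrate; 0% = DMSO and -100% = full luciferase inhibition by PTC124 control; nearly all actives have a fitted effect of over 70% in size.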 The procedure, abridged:
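Counter-screen for direct inhibition of the luciferase enzyme by approved-drug library compounds, run at 10 nM enzyme in 50 mM Tris acetate (final). Luminescence was read within 5 min of enzyme-buffer addition and normalized to PTC124 versus DMSO (0%).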

The nature of assay [5]: S16 Schwann cell viability assay (CellTiter-Glo assay) (AID 624031).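 Note: cellular ATP luminescence as a viability measure; plate controls were DMSO-treated cells for no effect and cell-free wells for full effect; nearly all actives have a fitted effect of over 70% in size.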 Summed up: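 This viability control uses native rat S16 Schwann cells grown in DMEM plus 10% FBS. After a 24 h compound treatment at 37 °C, CellTiter-Glo luminescence reports ATP content, scaled against DMSO-treated and cell-free wells.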
Assay [6] in a line: S16 Schwann cell PMP22 intronic element firefly luciferase assay (AID 624032).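 Note: plate controls were DMSO for no effect and PTC124 positive control mean for full effect; nearly all actives have a fitted effect of over 30% in size.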 Summed up: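 Rat S16 Schwann cells stably carrying a PMP22 intronic element-driven Fluc reporter were seeded overnight, then exposed to compounds for 24 h at 37 °C. Luminescence was normalized to PTC124 (positive control) and DMSO (0% activity).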
The nature of assay [7]: qHTS assay for small molecule activators of the p53 signaling pathway (AID 651743; active = well fitted activation curve with a large enough effect in the signal ratio, not every such curve was filed as active; the % refers to the signal ratio; note: % of control where 0% means no effect). Conditions: HCT-116 p53RE-bla, beta-lactamase FRET ratio, 16 h; activation: stronger effect = higher value. Summed up:
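Cell-based beta-lactamase reporter (p53 response elements, HCT-116 background). After a 5-hour preincubation, cells received compound for 16 hours at 37 C; substrate development ran 2 hours at room temperature.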

Assay [8] has as its target Tumor necrosis factor (Homo sapiens) (UniProt P01375). As to the kind of experiment: qHTS assay to identify small molecules that stimulate Tumor Necrosis Factor-alpha (TNF-alpha) secretion (AID 651757; active = well fitted curve in the direction sought with a large enough effect in the signal ratio; the % refers to the signal ratio; note: 0% is about no effect). The procedure, abridged: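 Read-out is HTRF, a TR-FRET sandwich of cryptate- and XL665-labeled anti-TNF-alpha antibodies detecting cytokine secreted by THP-1 cells. Cells had been incubated with test compounds at 37 C for 17 hrs beforehand.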

Assay [9] has as its target Voltage-gated inwardly rectifying potassium channel KCNH2 (Homo sapiens) (UniProt Q12809). As to the kind of experiment: qHTS Assay for Small Molecule Inhibitors of the Human hERG Channel Activity (AID 588834).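 Note: top concentration of the series differs between compounds; % is set by controls: 0 for no effect and ±100 for the full control effect; lower thallium flux fluorescence means stronger hERG block; nearly all actives have a fitted effect of over 50% in size.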 The procedure, abridged:
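Concentration-response qHTS measuring drop in thallium-sensitive dye signal. U2OS cells carrying BacMam hERG; compound exposure ~10 min, then stimulation buffer and 2 min read at 1 sec intervals.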

A short description of assay [10]: qHTS assay for small molecule disruptors of the mitochondrial membrane potential - 1 hr assay (AID 651754; calls by dose curve; note: % is set by controls: 0 for no effect and ±100 for the full control effect; nearly all actives have a fitted effect of over 35% in size). Summed up: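 HepG2, 2,000 cells/well, overnight attachment; cpd or DMSO 1 hr, 37C/5% CO2; Mito-MPS dye 30 min, 37C; fluorescence monomer (490/535) and aggregate (540/590).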
A short description of assay [11]: qHTS assay for small molecule disruptors of the mitochondrial membrane potential - 5 hr assay (AID 651755; calls by dose curve; note: % is set by controls: 0 for no effect and ±100 for the full control effect; nearly all actives have a fitted effect of over 40% in size). The procedure, abridged: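 HepG2 cells, attached overnight at 37C, were exposed to compound or DMSO for 5 hr at 37C, 5% CO2. Mito-MPS dye was then added for 30 min, and fluorescence read at 490/535 nm (monomers) and 540/590 nm (aggregates).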
A short description of assay [12]: S16 Schwann cell PMP22 intronic element beta-lactamase assay (AID 624044; calls by dose curve;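 note: 0% = DMSO and -100% = potassium clavulanate positive control; nearly all actives have a fitted effect of over 15% in size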). The settings on record: S16 rat Schwann cells, PMP22 element beta-lactamase FRET, 24 h; ratio activity, negative = inhibition: at 38.3 µM (top of the series) unless noted. The procedure, abridged: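 Rat S16 Schwann cells with beta-Lac driven by a PMP22 intronic element, compound-treated 24 h at 37 °C. LiveBLAzer FRET B/G read: 460 nm normalized to potassium clavulanate vs DMSO; 535 nm FRET as viability; concentration-effect curves classified.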

Assay [13] in a line: qHTS assay for small molecule agonists of the antioxidant response element (ARE) signaling pathway (AID 651741; active = well fitted activation curve with a large enough effect in the signal ratio; the % refers to the signal ratio; note: potency is the fitted concentration of half-maximal effect; for activation: % of control where 0% means no effect). Summed up: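 Compounds in DMSO are pinned onto HepG2 ARE-bla cells (2,000/well) that were preincubated 5 h; plates stay 16 h at 37 C, then beta-lactamase activity is detected with LiveBLAzer B/G substrate by fluorescence.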
Assay [14] is described as follows: qHTS assay to identify small molecules that stimulate interleukin-8 (IL-8) secretion (AID 651758; active = well fitted activation curve with a large enough effect in the signal ratio; the % refers to the signal ratio; note: 0% is about no effect). Summed up:
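THP-1, 2000 cells/well; cpd 16 h, 37 C; add cryptate + XL665 anti-IL-8 Abs; RT 1-3 h; TR-FRET read.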

Values joined by “and” are separate entries in the source; they are usually repeats but may differ in a detail not shown here. Equal entries are not always repeated. Results filed as inconclusive are left out. Active and inactive are the calls of the source. Unless noted, calls come from the whole dose curve; as a rule, active = well fitted curve in the direction sought with a large enough effect; inconclusive = small, poorly fitted or top-dose-only effect, or another doubt; inactive = no such curve, though single readings can be large; an effect the other way counts as inactive or inconclusive.

Voltage-gated inwardly rectifying potassium channel KCNH2 (Homo sapiens), sequence (Q12809 whole entry, looked up): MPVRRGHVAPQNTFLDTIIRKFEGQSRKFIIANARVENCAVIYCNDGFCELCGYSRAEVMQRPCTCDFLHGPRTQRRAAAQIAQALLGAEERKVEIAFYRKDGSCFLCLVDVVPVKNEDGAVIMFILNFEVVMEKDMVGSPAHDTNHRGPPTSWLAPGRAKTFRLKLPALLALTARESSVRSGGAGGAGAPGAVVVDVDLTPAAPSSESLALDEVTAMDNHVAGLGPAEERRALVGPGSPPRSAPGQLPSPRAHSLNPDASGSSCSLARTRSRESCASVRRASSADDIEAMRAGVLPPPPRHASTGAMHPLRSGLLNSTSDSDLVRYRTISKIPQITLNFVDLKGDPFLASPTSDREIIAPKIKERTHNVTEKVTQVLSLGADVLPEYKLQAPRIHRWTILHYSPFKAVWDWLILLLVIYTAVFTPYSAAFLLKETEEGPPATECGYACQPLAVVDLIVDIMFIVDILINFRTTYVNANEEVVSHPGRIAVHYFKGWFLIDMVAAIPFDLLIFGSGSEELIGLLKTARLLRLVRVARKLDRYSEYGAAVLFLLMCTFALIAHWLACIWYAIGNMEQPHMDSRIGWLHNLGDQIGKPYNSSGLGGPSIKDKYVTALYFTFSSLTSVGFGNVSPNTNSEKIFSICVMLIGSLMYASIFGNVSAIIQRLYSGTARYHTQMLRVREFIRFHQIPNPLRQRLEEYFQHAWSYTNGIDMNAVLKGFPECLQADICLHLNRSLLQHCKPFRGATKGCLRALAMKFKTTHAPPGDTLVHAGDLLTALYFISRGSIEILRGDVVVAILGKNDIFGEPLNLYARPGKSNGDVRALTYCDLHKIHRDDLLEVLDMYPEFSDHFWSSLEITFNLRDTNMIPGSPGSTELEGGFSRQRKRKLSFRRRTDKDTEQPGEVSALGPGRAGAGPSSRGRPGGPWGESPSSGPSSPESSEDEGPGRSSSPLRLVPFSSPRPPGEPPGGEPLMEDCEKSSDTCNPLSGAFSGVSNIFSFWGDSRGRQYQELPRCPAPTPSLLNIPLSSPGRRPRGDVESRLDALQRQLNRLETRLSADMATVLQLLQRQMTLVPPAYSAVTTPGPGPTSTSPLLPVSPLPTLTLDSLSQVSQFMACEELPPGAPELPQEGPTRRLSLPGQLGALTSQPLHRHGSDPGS
Retinoic acid receptor RXR-alpha (Homo sapiens), sequence (P19793 whole entry, looked up): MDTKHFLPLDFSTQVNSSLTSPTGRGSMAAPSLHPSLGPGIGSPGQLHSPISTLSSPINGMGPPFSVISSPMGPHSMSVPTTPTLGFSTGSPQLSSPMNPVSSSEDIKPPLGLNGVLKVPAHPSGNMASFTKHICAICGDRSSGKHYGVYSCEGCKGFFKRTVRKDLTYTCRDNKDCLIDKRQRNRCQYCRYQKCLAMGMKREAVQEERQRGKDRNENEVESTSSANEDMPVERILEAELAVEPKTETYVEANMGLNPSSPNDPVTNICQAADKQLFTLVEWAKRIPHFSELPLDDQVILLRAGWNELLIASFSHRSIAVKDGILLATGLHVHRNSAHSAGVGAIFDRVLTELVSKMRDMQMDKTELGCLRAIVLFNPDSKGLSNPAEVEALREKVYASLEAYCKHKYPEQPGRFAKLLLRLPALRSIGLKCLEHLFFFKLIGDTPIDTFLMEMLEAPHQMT
Tumor necrosis factor (Homo sapiens), sequence (P01375 whole entry, looked up): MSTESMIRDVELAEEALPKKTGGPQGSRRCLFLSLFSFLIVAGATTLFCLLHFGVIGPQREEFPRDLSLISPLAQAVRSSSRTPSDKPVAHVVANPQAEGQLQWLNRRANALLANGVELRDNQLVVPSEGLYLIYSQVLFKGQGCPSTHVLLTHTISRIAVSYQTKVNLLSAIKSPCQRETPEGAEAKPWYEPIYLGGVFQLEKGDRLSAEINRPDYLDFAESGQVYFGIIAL
Luciferin 4-monooxygenase (Photinus pyralis), sequence (P08659 whole entry, looked up): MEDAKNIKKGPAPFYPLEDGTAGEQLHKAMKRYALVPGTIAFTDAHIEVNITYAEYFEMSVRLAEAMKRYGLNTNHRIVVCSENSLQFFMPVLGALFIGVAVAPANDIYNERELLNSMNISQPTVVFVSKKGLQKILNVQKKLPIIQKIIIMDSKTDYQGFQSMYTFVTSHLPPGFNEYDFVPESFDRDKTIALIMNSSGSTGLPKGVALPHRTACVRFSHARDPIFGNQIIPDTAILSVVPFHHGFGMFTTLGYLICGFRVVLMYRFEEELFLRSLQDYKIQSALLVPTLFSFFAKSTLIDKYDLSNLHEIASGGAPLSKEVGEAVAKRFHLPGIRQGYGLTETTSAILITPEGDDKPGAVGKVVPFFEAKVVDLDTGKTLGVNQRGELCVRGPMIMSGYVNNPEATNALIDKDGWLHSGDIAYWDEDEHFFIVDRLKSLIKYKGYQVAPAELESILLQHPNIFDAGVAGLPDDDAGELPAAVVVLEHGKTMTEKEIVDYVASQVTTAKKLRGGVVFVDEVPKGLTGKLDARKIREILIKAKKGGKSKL
Thyroid hormone receptor beta (Homo sapiens), sequence (P10828 whole entry, looked up): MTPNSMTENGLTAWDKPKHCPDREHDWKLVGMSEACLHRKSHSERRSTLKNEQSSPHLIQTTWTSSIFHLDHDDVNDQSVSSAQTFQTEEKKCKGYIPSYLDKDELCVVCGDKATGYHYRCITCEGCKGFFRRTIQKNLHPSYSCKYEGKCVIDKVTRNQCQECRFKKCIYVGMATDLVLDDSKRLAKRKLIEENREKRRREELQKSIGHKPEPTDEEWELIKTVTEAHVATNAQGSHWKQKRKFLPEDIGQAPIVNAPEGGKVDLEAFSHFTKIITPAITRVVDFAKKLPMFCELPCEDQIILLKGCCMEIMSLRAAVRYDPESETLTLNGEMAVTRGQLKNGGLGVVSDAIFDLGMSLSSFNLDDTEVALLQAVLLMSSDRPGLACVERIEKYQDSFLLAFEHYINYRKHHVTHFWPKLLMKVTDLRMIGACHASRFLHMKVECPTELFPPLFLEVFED

Take `CO`: the result in [1] was inactive. The max response in assay [2] was -6.65%; in [3], -0.242% (inactive). For the same molecule, the Potency entry in assay [4], in assay [5], in assay [6] and in assay [8] was “inactive” throughout. The activation in [7] is -0.522% (inactive).

Consider `CCCCC`, for which, in [1], the call was inactive. The max response in assay [2] was -4.57%; in [3], 3.28% (inactive). The Potency entry in assay [9], in assay [4], in assay [5], in assay [10], in assay [11] and in assay [8] was “inactive” throughout. In assay [7], the activation was 2.34% (inactive).

As to `CC/C=C\C/C=C\C/C=C\CCCCCCCC(=O)O`, in assay [1], the molecule was classed as inactive. For the same molecule, the figures for the max response in [2] and in assay [3] were 8.56% and -8.86% (inactive), respectively. The Potency entry in assay [9], in assay [5], in assay [6], in assay [10], in [11] and in assay [8] was “inactive” throughout. The ratio activity, negative = inhibition in assay [12] was 3.48% (inactive). Moreover, in [13], the Potency is 42.2 µM (active).

For the molecule `OB(O)O`, the molecule was called inactive in [1]. The max response in assay [2] is -7.19% and -10.5%; in assay [3] it was 9.01% (inactive) and 7.69% (inactive). Besides, the Potency result in assay [9], in assay [4], in assay [5], in assay [6], in assay [13] and in [10] was “inactive” throughout. Moreover, the Potency entry in assay [11], in assay [8] and in assay [14] was “inactive” each time. The ratio activity, negative = inhibition in assay [12] was 0.47% (inactive). For the same molecule, the activation in assay [7] is -0.565% (inactive) and -2.3% (inactive).

For the molecule `CCCCO`, the result in [1] was inactive. In addition, the max response in assay [2] is 1.36% and -14.8%; in assay [3], 4.41% (inactive) and -4.75% (inactive). Also, the Potency entry in assay [9], in assay [4], in assay [5], in [6], in [13] and in [10] was “inactive” each time. The Potency result in [11], in [8] and in assay [14] was “inactive” each time. Also, the ratio activity, negative = inhibition in assay [12] was 1.65% (inactive). The activation in [7] was 0.244% (inactive) and -1.87% (inactive).

With `Cc1ncc[nH]1`, in assay [1], the molecule was called inactive. Moreover, the max response is 2.25% in [2] and 11.5% (inactive) in [3]. Besides, the Potency entry in assay [9], in [4], in [5], in assay [6], in [13] and in [10] was “inactive” throughout. Moreover, the Potency result in assay [11], in [8] and in assay [14] was “inactive” in each case. In addition, the ratio activity, negative = inhibition in [12] was -0.768% (inactive). Also, the activation in assay [7] is -3.81% (inactive).

`CC1=CC(=O)NS(=O)(=O)O1`: the outcome in assay [1] was inactive. Besides, the max response in assay [2] was -6.4% and -5.89%; in assay [3], -5.24% (inactive) and 0.185% (inactive). Also, the Potency result in assay [9], in assay [5], in assay [6], in [13], in assay [10] and in [11] was “inactive” in each case. In addition, the Potency entry in assay [8] was “inactive”. For the same molecule, in assay [12], the ratio activity, negative = inhibition was 1.96% (inactive).

Source of the values: PubChem BioAssay (NCATS).
